Results: the supplement of paper PMC11732987, “Enantioselective OTUD7B fragment discovery through chemoproteomics screening and high-throughput optimisation” (Communications Chemistry, 2025)

Legend:
Test in all cases: log2 ratio of Biotin-Ahx-Ub-VS probe labelling (fragment/DMSO); higher = less target engagement (more negative = stronger competition), active = hit call of the paper (q ≤ 0.05, log2 ratio ≤ -1)
Settings in all cases: compound concentration: 200 uM; treatment time: 3 h
USP42 = target: T1, USP42 (UniProt Q9H9J4)
T1 sequence (whole entry): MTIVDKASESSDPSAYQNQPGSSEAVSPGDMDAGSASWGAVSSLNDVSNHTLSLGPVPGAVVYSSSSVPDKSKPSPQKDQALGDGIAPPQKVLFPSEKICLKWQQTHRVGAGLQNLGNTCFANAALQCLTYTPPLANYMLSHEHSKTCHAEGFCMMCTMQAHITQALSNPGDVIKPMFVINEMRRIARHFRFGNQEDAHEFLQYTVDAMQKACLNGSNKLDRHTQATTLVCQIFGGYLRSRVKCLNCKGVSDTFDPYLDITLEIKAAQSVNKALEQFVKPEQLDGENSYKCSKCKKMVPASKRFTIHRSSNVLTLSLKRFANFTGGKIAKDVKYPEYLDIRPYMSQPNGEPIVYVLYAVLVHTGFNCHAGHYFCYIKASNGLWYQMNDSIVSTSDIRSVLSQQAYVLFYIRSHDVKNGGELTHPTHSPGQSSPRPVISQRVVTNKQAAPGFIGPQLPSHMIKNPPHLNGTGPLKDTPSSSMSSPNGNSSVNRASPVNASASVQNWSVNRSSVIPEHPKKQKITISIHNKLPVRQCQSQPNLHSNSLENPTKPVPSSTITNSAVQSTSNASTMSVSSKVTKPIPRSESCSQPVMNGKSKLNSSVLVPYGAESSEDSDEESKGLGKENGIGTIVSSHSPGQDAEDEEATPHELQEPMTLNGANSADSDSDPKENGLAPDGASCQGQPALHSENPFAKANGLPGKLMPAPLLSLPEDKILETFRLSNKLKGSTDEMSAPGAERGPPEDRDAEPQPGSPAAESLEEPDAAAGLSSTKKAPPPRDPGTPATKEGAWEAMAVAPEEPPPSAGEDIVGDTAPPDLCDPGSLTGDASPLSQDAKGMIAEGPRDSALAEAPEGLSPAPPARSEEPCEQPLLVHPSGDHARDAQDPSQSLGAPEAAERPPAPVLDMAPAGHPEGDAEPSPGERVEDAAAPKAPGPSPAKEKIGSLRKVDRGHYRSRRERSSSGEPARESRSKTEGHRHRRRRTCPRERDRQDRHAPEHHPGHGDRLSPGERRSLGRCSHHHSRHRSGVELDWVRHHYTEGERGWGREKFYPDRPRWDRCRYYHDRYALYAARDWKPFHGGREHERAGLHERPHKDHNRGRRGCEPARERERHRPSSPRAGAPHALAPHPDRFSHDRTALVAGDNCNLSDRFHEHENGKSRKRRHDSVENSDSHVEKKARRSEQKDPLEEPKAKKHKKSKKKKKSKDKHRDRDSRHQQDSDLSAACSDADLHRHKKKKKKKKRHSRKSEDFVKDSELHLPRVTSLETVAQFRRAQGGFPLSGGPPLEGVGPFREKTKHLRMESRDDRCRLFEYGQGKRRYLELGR
Outline: (§1)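 Average log2 ratios of fragment over vehicle were obtained by unpaired t-test from global-median-normalised Spectronaut label-free quantities. Proteins with ≥2 unique peptides were included. HEK293T lysate (495 µg per sample) was treated in triplicate with fragment at 200 µM or vehicle for 3 h, then with Biotin-Ahx-Ub-VS at 0.5 µM final for 1 h, and labelled DUBs were NeutrAvidin-enriched and run by diaPASEF LC-MS/MS.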

USP46 = USP46 (UniProt P62068)
Chain of USP46 (P62068 whole entry): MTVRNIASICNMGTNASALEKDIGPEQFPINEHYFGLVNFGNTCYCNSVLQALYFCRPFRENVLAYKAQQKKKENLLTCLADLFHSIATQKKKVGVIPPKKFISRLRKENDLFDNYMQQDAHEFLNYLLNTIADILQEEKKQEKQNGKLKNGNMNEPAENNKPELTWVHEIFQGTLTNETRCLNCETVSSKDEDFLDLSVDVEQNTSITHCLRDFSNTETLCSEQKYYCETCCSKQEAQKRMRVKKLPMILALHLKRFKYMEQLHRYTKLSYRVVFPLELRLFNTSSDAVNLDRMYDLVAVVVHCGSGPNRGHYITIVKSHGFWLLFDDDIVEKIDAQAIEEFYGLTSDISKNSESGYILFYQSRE
Outline: as §1

USP47 = target: T2, USP47 (UniProt Q96K76)
T2 sequence (whole entry): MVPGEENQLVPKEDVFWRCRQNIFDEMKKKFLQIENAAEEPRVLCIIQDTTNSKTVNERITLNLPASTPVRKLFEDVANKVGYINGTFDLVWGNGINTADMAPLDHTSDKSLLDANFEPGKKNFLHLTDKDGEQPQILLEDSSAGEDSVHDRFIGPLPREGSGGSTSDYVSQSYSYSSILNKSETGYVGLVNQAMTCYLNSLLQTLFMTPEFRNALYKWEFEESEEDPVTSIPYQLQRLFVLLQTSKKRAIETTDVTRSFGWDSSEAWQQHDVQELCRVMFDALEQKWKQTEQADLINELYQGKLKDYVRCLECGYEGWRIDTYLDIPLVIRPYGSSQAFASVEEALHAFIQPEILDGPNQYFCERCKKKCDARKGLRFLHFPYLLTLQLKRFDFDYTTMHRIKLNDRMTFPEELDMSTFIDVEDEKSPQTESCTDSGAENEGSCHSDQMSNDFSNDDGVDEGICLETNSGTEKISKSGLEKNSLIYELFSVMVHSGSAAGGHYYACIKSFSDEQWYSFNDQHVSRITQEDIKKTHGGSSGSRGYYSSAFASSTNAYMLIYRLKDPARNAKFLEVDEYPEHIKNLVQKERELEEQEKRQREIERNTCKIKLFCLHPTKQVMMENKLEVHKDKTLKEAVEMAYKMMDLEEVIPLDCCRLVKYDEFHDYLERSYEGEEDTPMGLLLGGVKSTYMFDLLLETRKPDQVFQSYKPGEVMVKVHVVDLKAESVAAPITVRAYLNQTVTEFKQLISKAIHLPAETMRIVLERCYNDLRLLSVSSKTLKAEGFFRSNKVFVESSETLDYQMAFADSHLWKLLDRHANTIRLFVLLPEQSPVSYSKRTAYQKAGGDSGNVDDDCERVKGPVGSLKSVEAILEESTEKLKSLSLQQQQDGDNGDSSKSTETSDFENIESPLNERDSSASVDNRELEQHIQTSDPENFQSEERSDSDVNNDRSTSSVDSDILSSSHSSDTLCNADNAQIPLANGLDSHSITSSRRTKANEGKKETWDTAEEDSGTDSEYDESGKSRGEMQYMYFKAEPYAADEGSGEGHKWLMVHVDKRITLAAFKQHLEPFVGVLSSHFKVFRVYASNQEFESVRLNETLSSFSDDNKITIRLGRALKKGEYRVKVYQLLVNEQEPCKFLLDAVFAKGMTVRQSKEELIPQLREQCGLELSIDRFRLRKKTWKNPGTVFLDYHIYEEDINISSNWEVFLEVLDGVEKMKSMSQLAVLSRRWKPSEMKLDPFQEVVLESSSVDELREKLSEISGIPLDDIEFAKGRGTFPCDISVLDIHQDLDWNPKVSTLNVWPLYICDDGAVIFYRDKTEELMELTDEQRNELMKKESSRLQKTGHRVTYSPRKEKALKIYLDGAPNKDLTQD
Outline: as §1

USP48 = target: T3, USP48 (UniProt Q86UV5)
T3 sequence (whole entry): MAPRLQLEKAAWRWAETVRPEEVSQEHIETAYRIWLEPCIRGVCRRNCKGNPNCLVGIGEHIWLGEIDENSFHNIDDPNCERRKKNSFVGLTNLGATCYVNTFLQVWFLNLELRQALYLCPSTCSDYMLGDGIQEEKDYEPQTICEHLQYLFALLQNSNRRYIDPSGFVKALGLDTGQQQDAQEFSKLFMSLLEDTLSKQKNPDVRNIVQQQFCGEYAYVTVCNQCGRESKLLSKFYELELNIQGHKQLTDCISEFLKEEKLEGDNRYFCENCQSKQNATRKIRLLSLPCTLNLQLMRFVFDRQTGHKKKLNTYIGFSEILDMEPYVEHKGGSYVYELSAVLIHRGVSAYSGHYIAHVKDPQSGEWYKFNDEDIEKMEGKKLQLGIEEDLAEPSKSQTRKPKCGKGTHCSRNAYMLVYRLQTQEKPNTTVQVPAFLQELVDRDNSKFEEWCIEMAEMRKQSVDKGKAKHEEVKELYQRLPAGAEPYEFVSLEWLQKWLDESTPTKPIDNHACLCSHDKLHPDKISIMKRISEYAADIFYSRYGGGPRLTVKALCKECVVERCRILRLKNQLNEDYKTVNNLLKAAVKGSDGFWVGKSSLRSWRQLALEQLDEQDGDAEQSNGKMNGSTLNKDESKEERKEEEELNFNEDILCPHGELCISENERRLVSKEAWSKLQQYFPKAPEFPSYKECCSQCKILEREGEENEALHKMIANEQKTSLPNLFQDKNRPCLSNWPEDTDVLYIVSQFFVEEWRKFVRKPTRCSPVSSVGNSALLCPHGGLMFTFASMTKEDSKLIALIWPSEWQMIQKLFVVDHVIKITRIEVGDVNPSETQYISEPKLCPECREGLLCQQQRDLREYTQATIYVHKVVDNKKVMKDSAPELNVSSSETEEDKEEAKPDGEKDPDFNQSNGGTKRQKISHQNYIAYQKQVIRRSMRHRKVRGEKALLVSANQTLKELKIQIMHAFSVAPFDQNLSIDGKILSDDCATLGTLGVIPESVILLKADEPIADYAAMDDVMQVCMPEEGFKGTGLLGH
Outline: as §1

USP5 = target: T4, USP5 (UniProt P45974)
T4 sequence (whole entry): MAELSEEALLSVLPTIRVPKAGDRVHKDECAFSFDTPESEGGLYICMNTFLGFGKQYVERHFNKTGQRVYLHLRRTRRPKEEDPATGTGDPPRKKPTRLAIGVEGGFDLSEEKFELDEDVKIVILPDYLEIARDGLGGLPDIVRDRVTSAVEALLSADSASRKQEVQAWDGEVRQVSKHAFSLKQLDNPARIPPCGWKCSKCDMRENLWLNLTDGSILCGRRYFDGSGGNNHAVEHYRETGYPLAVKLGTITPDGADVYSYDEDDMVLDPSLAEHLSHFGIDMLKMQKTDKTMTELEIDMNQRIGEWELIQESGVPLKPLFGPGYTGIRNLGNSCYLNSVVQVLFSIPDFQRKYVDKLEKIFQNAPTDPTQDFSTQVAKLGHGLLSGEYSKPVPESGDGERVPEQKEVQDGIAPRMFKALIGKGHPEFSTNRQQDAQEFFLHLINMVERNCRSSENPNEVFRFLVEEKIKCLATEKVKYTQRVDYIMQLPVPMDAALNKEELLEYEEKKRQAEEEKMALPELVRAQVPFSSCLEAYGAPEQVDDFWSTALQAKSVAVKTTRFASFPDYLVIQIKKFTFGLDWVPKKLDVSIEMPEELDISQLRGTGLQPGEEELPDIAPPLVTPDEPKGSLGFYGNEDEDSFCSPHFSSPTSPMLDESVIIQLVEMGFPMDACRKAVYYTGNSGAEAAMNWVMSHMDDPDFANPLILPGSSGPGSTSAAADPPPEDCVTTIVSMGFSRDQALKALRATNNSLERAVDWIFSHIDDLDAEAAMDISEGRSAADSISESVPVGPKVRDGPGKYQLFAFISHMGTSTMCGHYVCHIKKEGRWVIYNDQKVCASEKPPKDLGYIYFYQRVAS
Outline: as §1

USP54 = USP54 (UniProt Q70EL1)
Outline: as §1

USP7 = USP7 (UniProt Q93009)
Chain of USP7 (Q93009 whole entry, looked up): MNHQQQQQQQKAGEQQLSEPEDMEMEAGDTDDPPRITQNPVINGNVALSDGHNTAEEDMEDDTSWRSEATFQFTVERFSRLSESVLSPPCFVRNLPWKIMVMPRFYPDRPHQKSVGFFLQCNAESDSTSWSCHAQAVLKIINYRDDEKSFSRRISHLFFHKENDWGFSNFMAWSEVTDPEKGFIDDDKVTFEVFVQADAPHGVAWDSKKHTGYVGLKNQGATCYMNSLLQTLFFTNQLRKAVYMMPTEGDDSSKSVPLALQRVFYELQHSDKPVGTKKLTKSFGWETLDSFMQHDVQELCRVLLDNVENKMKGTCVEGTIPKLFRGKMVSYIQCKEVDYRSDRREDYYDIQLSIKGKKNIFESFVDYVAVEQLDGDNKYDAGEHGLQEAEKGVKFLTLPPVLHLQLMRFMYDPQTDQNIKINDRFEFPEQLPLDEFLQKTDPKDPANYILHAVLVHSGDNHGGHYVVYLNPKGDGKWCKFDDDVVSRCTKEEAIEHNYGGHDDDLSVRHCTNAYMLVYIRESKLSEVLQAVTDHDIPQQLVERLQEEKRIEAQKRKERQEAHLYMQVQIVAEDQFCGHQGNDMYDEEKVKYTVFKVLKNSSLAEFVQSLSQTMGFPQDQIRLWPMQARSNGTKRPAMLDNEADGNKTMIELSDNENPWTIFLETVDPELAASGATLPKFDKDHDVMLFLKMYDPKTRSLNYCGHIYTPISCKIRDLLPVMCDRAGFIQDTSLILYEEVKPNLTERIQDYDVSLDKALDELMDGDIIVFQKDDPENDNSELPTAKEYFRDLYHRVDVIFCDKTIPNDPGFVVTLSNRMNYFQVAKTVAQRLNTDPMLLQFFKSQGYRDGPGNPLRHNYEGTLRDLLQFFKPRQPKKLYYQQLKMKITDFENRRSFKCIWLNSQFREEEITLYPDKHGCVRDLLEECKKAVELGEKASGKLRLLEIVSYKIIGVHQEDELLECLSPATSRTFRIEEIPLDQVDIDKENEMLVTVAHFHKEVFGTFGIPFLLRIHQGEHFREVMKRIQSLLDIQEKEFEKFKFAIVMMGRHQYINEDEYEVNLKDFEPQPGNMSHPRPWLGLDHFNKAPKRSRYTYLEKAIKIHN
Outline: as §1

USP8 = target: T5, USP8 (UniProt P40818)
T5 sequence (whole entry): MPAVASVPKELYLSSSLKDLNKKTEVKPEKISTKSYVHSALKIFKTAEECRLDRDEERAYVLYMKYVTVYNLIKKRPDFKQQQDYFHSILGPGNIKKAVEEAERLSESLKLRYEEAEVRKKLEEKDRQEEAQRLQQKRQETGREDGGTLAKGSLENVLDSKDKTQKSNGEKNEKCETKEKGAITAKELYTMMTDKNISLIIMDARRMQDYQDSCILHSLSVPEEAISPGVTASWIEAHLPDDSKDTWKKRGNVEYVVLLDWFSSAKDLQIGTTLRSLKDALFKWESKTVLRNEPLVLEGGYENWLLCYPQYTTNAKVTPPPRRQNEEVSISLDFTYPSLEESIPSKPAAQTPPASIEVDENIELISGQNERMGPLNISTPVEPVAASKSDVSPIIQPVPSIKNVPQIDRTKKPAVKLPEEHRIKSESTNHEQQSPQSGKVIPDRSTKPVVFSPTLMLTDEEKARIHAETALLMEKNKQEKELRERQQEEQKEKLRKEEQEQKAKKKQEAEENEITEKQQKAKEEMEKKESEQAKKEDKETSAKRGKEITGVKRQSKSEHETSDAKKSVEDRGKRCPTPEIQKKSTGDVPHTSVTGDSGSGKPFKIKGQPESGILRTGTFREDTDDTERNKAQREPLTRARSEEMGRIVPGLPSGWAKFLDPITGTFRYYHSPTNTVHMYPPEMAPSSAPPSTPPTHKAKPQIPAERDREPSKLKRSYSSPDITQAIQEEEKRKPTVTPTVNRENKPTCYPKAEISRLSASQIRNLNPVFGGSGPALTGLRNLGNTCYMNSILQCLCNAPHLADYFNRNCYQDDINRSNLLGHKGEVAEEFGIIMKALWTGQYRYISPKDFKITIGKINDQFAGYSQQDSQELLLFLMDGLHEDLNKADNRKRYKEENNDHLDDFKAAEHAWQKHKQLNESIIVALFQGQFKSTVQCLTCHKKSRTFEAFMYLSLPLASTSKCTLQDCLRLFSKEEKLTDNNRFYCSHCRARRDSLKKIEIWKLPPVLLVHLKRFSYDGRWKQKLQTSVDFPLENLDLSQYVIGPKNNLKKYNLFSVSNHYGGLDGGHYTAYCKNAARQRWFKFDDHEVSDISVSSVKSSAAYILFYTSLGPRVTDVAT
Outline: as §1

USP9X = USP9X (UniProt Q93008)
Chain of USP9X (Q93008 whole entry): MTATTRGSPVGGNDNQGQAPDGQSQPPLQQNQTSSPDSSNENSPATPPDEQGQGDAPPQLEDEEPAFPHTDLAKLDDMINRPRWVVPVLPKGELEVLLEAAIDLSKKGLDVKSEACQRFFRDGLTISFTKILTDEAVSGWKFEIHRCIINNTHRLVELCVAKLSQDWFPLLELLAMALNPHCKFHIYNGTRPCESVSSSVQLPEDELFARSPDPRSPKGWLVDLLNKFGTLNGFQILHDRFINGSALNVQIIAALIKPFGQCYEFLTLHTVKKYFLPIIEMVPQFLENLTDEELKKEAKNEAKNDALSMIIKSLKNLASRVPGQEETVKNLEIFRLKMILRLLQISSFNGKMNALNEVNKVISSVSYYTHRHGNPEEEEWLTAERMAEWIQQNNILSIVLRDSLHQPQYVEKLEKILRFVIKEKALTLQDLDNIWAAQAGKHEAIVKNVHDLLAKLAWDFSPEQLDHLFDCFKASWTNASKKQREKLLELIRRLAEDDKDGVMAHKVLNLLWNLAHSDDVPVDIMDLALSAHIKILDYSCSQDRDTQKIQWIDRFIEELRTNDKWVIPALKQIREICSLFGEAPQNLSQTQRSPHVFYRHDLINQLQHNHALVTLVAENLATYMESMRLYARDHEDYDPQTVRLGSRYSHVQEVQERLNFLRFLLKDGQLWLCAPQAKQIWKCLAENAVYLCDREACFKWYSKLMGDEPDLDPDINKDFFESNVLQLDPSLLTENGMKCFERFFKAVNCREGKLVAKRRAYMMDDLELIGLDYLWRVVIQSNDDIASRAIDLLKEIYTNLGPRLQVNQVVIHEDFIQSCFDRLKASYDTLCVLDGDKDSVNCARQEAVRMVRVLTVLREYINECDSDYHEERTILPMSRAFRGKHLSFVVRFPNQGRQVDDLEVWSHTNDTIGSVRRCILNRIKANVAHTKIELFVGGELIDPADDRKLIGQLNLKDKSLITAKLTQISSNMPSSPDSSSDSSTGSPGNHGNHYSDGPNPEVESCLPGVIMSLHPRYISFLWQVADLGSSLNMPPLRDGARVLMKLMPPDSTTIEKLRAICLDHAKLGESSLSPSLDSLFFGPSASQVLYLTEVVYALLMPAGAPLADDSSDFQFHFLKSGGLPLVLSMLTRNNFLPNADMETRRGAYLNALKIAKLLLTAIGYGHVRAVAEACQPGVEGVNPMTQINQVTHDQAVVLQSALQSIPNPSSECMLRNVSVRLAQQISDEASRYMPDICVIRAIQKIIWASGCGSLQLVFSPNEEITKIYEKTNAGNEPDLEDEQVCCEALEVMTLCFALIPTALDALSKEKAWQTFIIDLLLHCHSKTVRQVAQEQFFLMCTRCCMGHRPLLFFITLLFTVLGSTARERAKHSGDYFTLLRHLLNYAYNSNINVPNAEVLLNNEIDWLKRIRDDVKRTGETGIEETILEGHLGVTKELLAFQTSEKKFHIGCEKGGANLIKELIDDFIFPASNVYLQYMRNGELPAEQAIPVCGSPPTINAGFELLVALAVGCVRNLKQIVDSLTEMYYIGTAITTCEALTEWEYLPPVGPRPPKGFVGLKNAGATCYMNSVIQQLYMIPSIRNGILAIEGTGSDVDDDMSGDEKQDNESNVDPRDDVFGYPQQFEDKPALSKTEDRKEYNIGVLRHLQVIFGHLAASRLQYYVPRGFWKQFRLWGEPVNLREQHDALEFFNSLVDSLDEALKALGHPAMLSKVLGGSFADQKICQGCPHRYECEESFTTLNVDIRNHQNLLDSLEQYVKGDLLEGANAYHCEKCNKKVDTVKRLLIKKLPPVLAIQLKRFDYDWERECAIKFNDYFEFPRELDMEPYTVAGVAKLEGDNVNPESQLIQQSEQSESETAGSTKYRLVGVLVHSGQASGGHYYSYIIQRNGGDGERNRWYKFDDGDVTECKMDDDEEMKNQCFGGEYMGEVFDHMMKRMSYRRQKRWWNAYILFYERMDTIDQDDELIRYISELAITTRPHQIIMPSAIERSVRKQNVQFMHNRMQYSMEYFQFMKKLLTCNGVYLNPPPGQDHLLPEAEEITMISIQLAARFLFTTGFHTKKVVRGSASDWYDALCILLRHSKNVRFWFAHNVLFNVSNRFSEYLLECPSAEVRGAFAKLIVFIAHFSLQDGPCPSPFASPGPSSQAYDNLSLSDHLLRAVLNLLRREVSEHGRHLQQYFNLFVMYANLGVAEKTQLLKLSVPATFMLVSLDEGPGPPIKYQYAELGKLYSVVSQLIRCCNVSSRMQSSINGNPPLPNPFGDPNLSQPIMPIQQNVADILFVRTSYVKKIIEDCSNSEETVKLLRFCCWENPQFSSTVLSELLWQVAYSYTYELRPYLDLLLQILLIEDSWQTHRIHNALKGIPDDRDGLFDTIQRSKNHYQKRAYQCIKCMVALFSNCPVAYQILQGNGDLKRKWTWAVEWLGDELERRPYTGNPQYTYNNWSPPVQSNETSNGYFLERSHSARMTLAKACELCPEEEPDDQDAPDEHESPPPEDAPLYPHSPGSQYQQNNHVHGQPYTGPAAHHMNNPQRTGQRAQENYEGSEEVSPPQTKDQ
Outline: as §1

UniProt O00487 = target: UniProt O00487
Chain of UniProt O00487 (O00487 whole entry): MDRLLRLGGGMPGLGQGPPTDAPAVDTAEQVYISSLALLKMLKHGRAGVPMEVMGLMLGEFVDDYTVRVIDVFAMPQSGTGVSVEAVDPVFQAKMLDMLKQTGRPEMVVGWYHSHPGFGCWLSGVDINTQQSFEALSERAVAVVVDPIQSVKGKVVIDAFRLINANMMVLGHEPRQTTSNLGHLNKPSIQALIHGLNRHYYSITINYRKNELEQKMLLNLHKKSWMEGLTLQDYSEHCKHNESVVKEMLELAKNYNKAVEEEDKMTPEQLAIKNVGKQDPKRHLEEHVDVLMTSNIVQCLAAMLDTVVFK
Outline: as §1

Measured: log2 ratio of Biotin-Ahx-Ub-VS probe labelling

Cc1cc(CC(C)NC(=O)CCl)n[nH]1 (stereo not given)
inactive: USP42 -0.515 | USP46 -0.086 | USP47 0.219 | USP48 -0.0294 | USP5 -0.0909 | USP54 -0.195 | USP7 -0.0248 | USP8 -0.57 | USP9X -0.345 | UniProt O00487 -0.0204
